Experimental data taken from the supplement of paper PMC8728848.
The full list was thinned out, with the strongest signals kept by preference.

Key:
Test in all cases: glycan array binding signal (z-score within array); higher = stronger binding
Details in all cases: glycan notation: IUPAC condensed, linker removed
[1] = target: Fuc(a1-2)Gal(b1-3)GalNAc(a1-3)[Fuc(a1-2)]Gal(b1-4)GlcNAc
Method in brief: (§1)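 Glycan array data came from 3228 arrays in the Consortium for Functional Glycomics database, and only arrays with an available protein sequence were kept. Glycan names were put into IUPAC-condensed notation, and columns mapping to the same glycan were averaged. The binding signal is a within-array Z-score, averaged across arrays of one protein sequence run at different concentrations or buffers and across linkers. A negative Z-score can be read as non-binding.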

[2] = target: Fuc(a1-2)Gal(b1-3)GalNAc(b1-3)Gal(a1-4)Gal(b1-4)Glc
Method in brief: as §1

[3] = target: Fuc(a1-2)Gal(b1-3)GalNAc(b1-4)[Neu5Ac(a2-3)]Gal(b1-4)Glc
Method in brief: as §1

[4] = target: Fuc(a1-2)Gal(b1-3)GlcNAc(b1-3)[Fuc(a1-2)Gal(b1-3)GlcNAc(b1-6)]GalNAc
Method in brief: as §1

Fuc(a1-2)Gal(b1-4)Glc6S = target: Fuc(a1-2)Gal(b1-4)Glc6S
Method in brief: as §1

Fuc(a1-2)Gal6S(b1-4)Glc = target: Fuc(a1-2)Gal6S(b1-4)Glc
Method in brief: as §1

[5] = target: Fuc(a1-2)[Gal(a1-3)]Gal(b1-3)GalNAc
Method in brief: as §1

[6] = target: Fuc(a1-2)[Gal(a1-3)]Gal(b1-4)GlcNAc(b1-3)[Fuc(a1-2)[Gal(a1-3)]Gal(b1-4)GlcNAc(b1-6)]GalNAc
Method in brief: as §1

[7] = target: Fuc(a1-2)[Gal(a1-4)]Gal(b1-4)GlcNAc
Method in brief: as §1

[8] = target: Fuc(a1-2)[GalNAc(a1-3)]Gal(b1-4)GlcNAc(b1-2)Man(a1-3)[Fuc(a1-2)[GalNAc(a1-3)]Gal(b1-4)GlcNAc(b1-2)Man(a1-6)]Man(b1-4)GlcNAc(b1-4)GlcNAc
Method in brief: as §1

[9] = target: Fuc(a1-2)[GalNAc(a1-3)]Gal(b1-4)GlcNAc(b1-3)Gal(b1-4)GlcNAc(b1-3)Gal(b1-4)GlcNAc
Method in brief: as §1

[10] = target: Gal(a1-3)[Gal(a1-4)]Gal(b1-4)GlcNAc
Method in brief: as §1

[11] = target: Gal(b1-3)GlcNAc(a1-6)Gal(b1-4)GlcNAc
Method in brief: as §1

Gal(b1-3)GlcNAc6S = target: Gal(b1-3)GlcNAc6S
Method in brief: as §1

[12] = target: Gal(b1-3)[Neu5Ac(a2-6)]GlcNAc(b1-4)Gal(b1-4)Glc
Method in brief: as §1

[13] = target: Gal(b1-3)[Neu5Ac(b2-6)]GalNAc
Method in brief: as §1

Gal(b1-4)Glc6S = target: Gal(b1-4)Glc6S
Method in brief: as §1

[14] = target: Gal(b1-4)GlcNAc(b1-2)Man(a1-3)Man(b1-4)GlcNAc(b1-4)GlcNAc
Method in brief: as §1

[15] = target: Gal(b1-4)GlcNAc(b1-2)[Gal(b1-4)GlcNAc(b1-6)]Man(a1-6)[Gal(b1-4)GlcNAc(b1-2)Man(a1-3)]Man(b1-4)GlcNAc(b1-4)[Fuc(a1-6)]GlcNAc
Method in brief: as §1

[16] = target: Gal(b1-4)GlcNAc(b1-2)[Gal(b1-4)GlcNAc(b1-6)]Man(a1-6)[GlcNAc(b1-4)][Gal(b1-4)GlcNAc(b1-2)Man(a1-3)]Man(b1-4)GlcNAc(b1-4)GlcNAc
Method in brief: as §1

[17] = target: Gal(b1-4)GlcNAc(b1-3)Gal(b1-4)GlcNAc(b1-3)[Gal(b1-4)GlcNAc(b1-3)Gal(b1-4)GlcNAc(b1-6)]GalNAc
Method in brief: as §1

[18] = target: Gal(b1-4)GlcNAc(b1-3)Gal(b1-4)GlcNAc(b1-6)[Gal(b1-3)]GalNAc
Method in brief: as §1

[19] = target: Gal(b1-4)GlcNAc(b1-3)GalNAc
Method in brief: as §1

Gal6S(b1-4)Glc6S = target: Gal6S(b1-4)Glc6S
Method in brief: as §1

GalNAc(b1-4)GlcNAc = target: GalNAc(b1-4)GlcNAc
Method in brief: as §1

Glc(b1-4)Glc = target: Glc(b1-4)Glc
Method in brief: as §1

[20] = target: GlcNAc(a1-4)Gal(b1-3)GlcNAc
Method in brief: as §1

[21] = target: GlcNAc(b1-2)[GlcNAc(b1-6)]Man(a1-6)[GlcNAc(b1-4)][GlcNAc(b1-2)Man(a1-3)]Man(b1-4)GlcNAc(b1-4)GlcNAc
Method in brief: as §1

[22] = target: GlcNAc(b1-3)Gal(b1-4)GlcNAc(b1-6)[Gal(b1-3)]GalNAc
Method in brief: as §1

[23] = target: GlcNAc(b1-3)[GlcNAc(b1-6)]Gal(b1-4)GlcNAc
Method in brief: as §1

Kdn(a2-3)Gal(b1-3)GalNAc = target: Kdn(a2-3)Gal(b1-3)GalNAc
Method in brief: as §1

Man(a1-2)Man(a1-3)Man = target: Man(a1-2)Man(a1-3)Man
Method in brief: as §1

[24] = target: Man(a1-2)Man(a1-3)[Man(a1-6)]Man(a1-6)[Man(a1-2)Man(a1-3)]Man(b1-4)GlcNAc(b1-4)GlcNAc
Method in brief: as §1

[25] = target: Man(a1-3)[Man(a1-6)]Man(a1-6)[Man(a1-3)]Man
Method in brief: as §1

[26] = target: Neu5Ac(a2-3)Gal(b1-3)GlcNAc
Method in brief: as §1

[27] = target: Neu5Ac(a2-3)Gal(b1-3)GlcNAc(b1-3)Gal(b1-4)GlcNAc
Method in brief: as §1

[28] = target: Neu5Ac(a2-3)Gal(b1-3)GlcNAc(b1-6)GalNAc
Method in brief: as §1

[29] = target: Neu5Ac(a2-3)Gal(b1-4)GlcNAc(b1-2)Man(a1-3)[Neu5Ac(a2-6)Gal(b1-4)GlcNAc(b1-2)Man(a1-6)]Man(b1-4)GlcNAc(b1-4)GlcNAc
Method in brief: as §1

[30] = target: Neu5Ac(a2-3)Gal(b1-4)GlcNAc(b1-2)[Neu5Ac(a2-3)Gal(b1-4)GlcNAc(b1-6)]Man(a1-6)[Neu5Ac(a2-3)Gal(b1-4)GlcNAc(b1-2)Man(a1-3)]Man(b1-4)GlcNAc(b1-4)GlcNAc
Method in brief: as §1

[31] = target: Neu5Ac(a2-3)Gal(b1-4)[Fuc(a1-3)]GlcNAc(b1-3)Gal(b1-4)[Fuc(a1-3)]GlcNAc(b1-3)Gal(b1-4)[Fuc(a1-3)]GlcNAc
Method in brief: as §1

[32] = target: Neu5Ac(a2-3)Gal(b1-4)[Fuc(a1-3)]GlcNAc(b1-3)GalNAc
Method in brief: as §1

[33] = target: Neu5Ac(a2-3)Gal(b1-4)[Fuc(a1-3)]GlcNAc(b1-6)[Neu5Ac(a2-3)Gal(b1-3)]GalNAc
Method in brief: as §1

[34] = target: Neu5Ac(a2-3)Gal6S(b1-4)GlcNAc
Method in brief: as §1

Neu5Ac(a2-3)GalNAc = target: Neu5Ac(a2-3)GalNAc
Method in brief: as §1

[35] = target: Neu5Ac(a2-3)[GalNAc(b1-4)]Gal(b1-4)Glc
Method in brief: as §1

[36] = target: Neu5Ac(a2-6)Gal(b1-4)GlcNAc
Method in brief: as §1

[37] = target: Neu5Ac(a2-6)Gal(b1-4)GlcNAc(b1-2)Man
Method in brief: as §1

[38] = target: Neu5Ac(a2-6)Gal(b1-4)GlcNAc(b1-2)[Neu5Ac(a2-6)Gal(b1-4)GlcNAc(b1-4)]Man(a1-3)[GlcNAc(b1-4)][Neu5Ac(a2-6)Gal(b1-4)GlcNAc(b1-2)[Neu5Ac(a2-6)Gal(b1-4)GlcNAc(b1-6)]Man(a1-6)]Man(b1-4)GlcNAc(b1-4)GlcNAc
Method in brief: as §1

[39] = target: Neu5Ac(a2-6)Gal(b1-4)GlcNAc(b1-3)Gal(b1-4)GlcNAc(b1-3)[Neu5Ac(a2-6)Gal(b1-4)GlcNAc(b1-3)Gal(b1-4)GlcNAc(b1-6)]GalNAc
Method in brief: as §1

[40] = target: Neu5Ac(a2-6)Gal(b1-4)GlcNAc(b1-6)GalNAc
Method in brief: as §1

[41] = target: Neu5Ac(a2-6)Gal(b1-4)GlcNAc(b1-6)[Gal(b1-3)GlcNAc(b1-3)]Gal(b1-4)Glc
Method in brief: as §1

[42] = target: Neu5Ac(a2-6)GlcNAc(b1-4)GlcNAc
Method in brief: as §1

[43] = target: Neu5Ac(a2-8)Neu5Ac(a2-8)Neu5Ac(a2-3)[GalNAc(b1-4)]Gal(b1-4)Glc
Method in brief: as §1

[44] = target: Neu5Ac(a2-8)Neu5Gc(a2-3)Gal(b1-4)GlcNAc
Method in brief: as §1

Neu5Gc(a2-6)GalNAc = target: Neu5Gc(a2-6)GalNAc
Method in brief: as §1

B1: PX14404-bvu-534-26-534 (Bacteroides vulgatus) (protein)
chain: EDPRGKLTPENFFSTQDELNMSIYALYQKVNLSQVYTNMQLPQWQGDDITTNPGSNKQPAAEMDKFAAANNNKGVKDAWNMHYAIVKAANLIIQGASKTPTTQDEINIALGQAKFWRAYAYFTLVRLWGPLPMNLDNVNDDYTKPLSPVEEVYGHIVQDLTEAEAVLPTGYSGSPRFLNGVNVYVTRQAAKSTLAAVYMAMAGWPMNKTEYYAKAAEKAKEVIEGVNRGEYEYKLDKDYKDVYAMSNNYNNETVLGINYSPFVDWAQDSELTSCNQFESLGGWGDAWGEIRFWKEFPDGPRKDATYDPKIRLKDGTLVDWWELKEDGTPVVPEHHPMFSIFSVNWDPASKVNTSAPYDYTKPASQNMCNDHRHRIIRYSEVLLWYAEAKARTGQTDELAFKCLNDVRERAGLEPLTGLSADDLAEAAYKEHGWEVAGYWVALVTRRADQFRMNRLKDTFKERAENTAVEVADGILVKESVEYTNRTWSDNLMYLPYPDMDSQKNPNLVR
[1]
  glycan array binding signal (z-score): -0.799
[2]
  glycan array binding signal (z-score): 0.314
[3]
  glycan array binding signal (z-score): -0.348
[4]
  glycan array binding signal (z-score): 2.03
Fuc(a1-2)Gal(b1-4)Glc6S
  glycan array binding signal (z-score): 2.24
Fuc(a1-2)Gal6S(b1-4)Glc
  glycan array binding signal (z-score): 2.73
[5]
  glycan array binding signal (z-score): 0.15
[6]
  glycan array binding signal (z-score): 0.311
[7]
  glycan array binding signal (z-score): 0.074
[8]
  glycan array binding signal (z-score): 0.042
[9]
  glycan array binding signal (z-score): -0.561
[10]
  glycan array binding signal (z-score): 3.57
[11]
  glycan array binding signal (z-score): -0.215
Gal(b1-3)GlcNAc6S
  glycan array binding signal (z-score): -0.497
[12]
  glycan array binding signal (z-score): 0.099
[13]
  glycan array binding signal (z-score): -1.21
Gal(b1-4)Glc6S
  glycan array binding signal (z-score): 0.084
[14]
  glycan array binding signal (z-score): -0.296
[15]
  glycan array binding signal (z-score): -0.583
[16]
  glycan array binding signal (z-score): -0.45
[17]
  glycan array binding signal (z-score): -0.105
[18]
  glycan array binding signal (z-score): 4.7
[19]
  glycan array binding signal (z-score): -0.885
Gal6S(b1-4)Glc6S
  glycan array binding signal (z-score): 3.4
GalNAc(b1-4)GlcNAc
  glycan array binding signal (z-score): -0.29
Glc(b1-4)Glc
  glycan array binding signal (z-score): -0.903
[20]
  glycan array binding signal (z-score): 0.178
[21]
  glycan array binding signal (z-score): -1.21
[22]
  glycan array binding signal (z-score): -0.575
[23]
  glycan array binding signal (z-score): -0.97
Kdn(a2-3)Gal(b1-3)GalNAc
  glycan array binding signal (z-score): 1.92
Man(a1-2)Man(a1-3)Man
  glycan array binding signal (z-score): 1.24
[24]
  glycan array binding signal (z-score): -0.161
[25]
  glycan array binding signal (z-score): 2.67
[26]
  glycan array binding signal (z-score): 0.177
[27]
  glycan array binding signal (z-score): -0.891
[28]
  glycan array binding signal (z-score): -0.09
[29]
  glycan array binding signal (z-score): 0.576
[30]
  glycan array binding signal (z-score): -0.695
[31]
  glycan array binding signal (z-score): 0.228
[32]
  glycan array binding signal (z-score): 0.921
[33]
  glycan array binding signal (z-score): 3.23
[34]
  glycan array binding signal (z-score): 0.553
Neu5Ac(a2-3)GalNAc
  glycan array binding signal (z-score): 0.608
[35]
  glycan array binding signal (z-score): -1.43
[36]
  glycan array binding signal (z-score): 0.634
[37]
  glycan array binding signal (z-score): -0.24
[38]
  glycan array binding signal (z-score): -0.206
[39]
  glycan array binding signal (z-score): 0.075
[40]
  glycan array binding signal (z-score): 0.144
[41]
  glycan array binding signal (z-score): -1.1
[42]
  glycan array binding signal (z-score): -0.51
[43]
  glycan array binding signal (z-score): 0.28
[44]
  glycan array binding signal (z-score): 12.9
Neu5Gc(a2-6)GalNAc
  glycan array binding signal (z-score): 1.92
